Values without a mark were called inactive. Calls of active or inactive are those of the source.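 The calls were made as follows: active = GFP response above 150% of the DMSO level; inconclusive = fewer than 70 events counted for a yeast strain; inactive = the rest.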

This passage reports GFP response, % of DMSO results from PubChem BioAssay.

The nature of this assay: TOR pathway CIT2 reporter hit retest – S. cerevisiae, GFP fusion, cherry picks, mother/daughter gates, confirmation (AID 2274). The following applies: S. cerevisiae CIT2-GFP strain, flow cytometry, 3 h; at 10 µM; stronger effect = higher value. For orientation: In flow cytometry, cells or beads pass a laser one at a time.
With `Cc1ccc(/C=C/C(=O)c2ccc([N+](=O)[O-])o2)cc1`, the GFP response, % of DMSO is 106%. `CCCN1CCc2c(sc(NC(=S)NC(=O)c3ccccc3)c2C#N)C1`: the GFP response, % of DMSO is 106%. As for `O=C(CN1CCN(Cc2ccccc2Cl)C1=O)NC1CCCCCCC1`, the GFP response, % of DMSO is 107%. For the molecule `O=c1oc(/C=C/c2ccc([N+](=O)[O-])s2)nc2ccccc12`, the GFP response, % of DMSO is 183% (active). Turning to `COc1ccccc1Oc1ccc(S(=O)(=O)N2CCCC2)cc1`, the GFP response, % of DMSO was 93.9%.

On to `COc1ccc(C(=O)Nc2c(N)nc[nH]c2=O)cc1`, for which the GFP response, % of DMSO was 105%. As for `Cc1[nH]n(-c2ncc(-c3ccccc3)s2)c(=O)c1C(c1ccc(Cl)cc1)C(C#N)C#N` (stereo unspecified), the figure is 95.8%. As for `COc1ccc(-c2cc3cc(C(=O)O)ccn3c2C(=O)c2ccccc2)cc1`, the GFP response, % of DMSO is 98.3%.

With `CCOC(=O)c1ccc(NC(=O)CCc2nc(-c3ccc(Cl)cc3)no2)cc1`, the GFP response, % of DMSO was 105%. Next, `CS(=O)(=O)N1N=C(c2ccco2)CC1c1ccc(Br)cc1` (stereo unspecified): 103%. For `O=C(O)c1ccc2c3c(ncnc13)-c1ccccc1C2=O`, the GFP response, % of DMSO is 123%. With `CCN(CC)C(=O)c1ccc2c3c(cccc13)C(=O)N(CCc1ccc(OC)c(OC)c1)C2=O`, the GFP response, % of DMSO is 96.4%. Regarding `Oc1cccc(/C=N/c2c(-c3ccco3)nc3ccccn23)c1`, the GFP response, % of DMSO was 96.4%. As to `O=C(Nc1nccs1)C(c1ccccc1)N1CCCCC1` (stereo unspecified), the GFP response, % of DMSO is 94.4%. As for `CCN1/C(=C/c2ccc3cc(C)ccc3[n+]2CC)Sc2ccc3sccc3c21`, the GFP response, % of DMSO is 132%. As for `COCCCN(C(=O)c1ccco1)c1nc(-c2cc(OC)ccc2OC)cs1`, the figure is 100%.
